Among the data in publication PMC7862700, “An all-to-all approach to the identification of sequence-specific readers for epigenetic DNA modifications on cytosine” are binding signal values, retold here.

Test in all cases: DAPPL (digital affinity profiling via proximity ligation, sequencing); 10 mM Tris-HCl pH 7.5, 50 mM NaCl, 1 mM DTT, 4% glycerol, room temperature, 30 min; GST-TFs on glutathione beads, 16-mer random dsDNA library, 0.1% formaldehyde crosslink after washing; high values mean tight binding
The target in experiment [1] is T1, ERG (Homo sapiens, UniProt P11308 1-479).
T1 sequence: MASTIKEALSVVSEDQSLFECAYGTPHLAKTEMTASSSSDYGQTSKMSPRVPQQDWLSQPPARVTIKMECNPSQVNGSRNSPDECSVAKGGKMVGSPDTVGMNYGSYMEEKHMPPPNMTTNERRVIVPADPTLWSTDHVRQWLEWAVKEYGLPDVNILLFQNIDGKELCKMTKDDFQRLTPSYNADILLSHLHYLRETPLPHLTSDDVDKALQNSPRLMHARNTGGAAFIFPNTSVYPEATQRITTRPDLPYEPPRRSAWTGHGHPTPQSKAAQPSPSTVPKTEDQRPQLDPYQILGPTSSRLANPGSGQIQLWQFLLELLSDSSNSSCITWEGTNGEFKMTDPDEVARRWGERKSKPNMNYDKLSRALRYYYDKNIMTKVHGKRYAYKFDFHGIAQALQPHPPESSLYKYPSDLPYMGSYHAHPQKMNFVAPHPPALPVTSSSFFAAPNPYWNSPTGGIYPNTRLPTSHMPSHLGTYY
As to conditions: protein: recombinant; tags: N-terminal GST; dsDNA, one strand shown. In outline:
(§1)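 A tag-only sample was pooled with DNA-barcoded human transcription factors that had been expressed in yeast as GST fusions and captured on glutathione beads. The pools were incubated for 30 min at room temperature with 200 nmole of a random double-stranded 16-mer DNA library in Tris/NaCl/DTT/glycerol buffer, then washed, crosslinked with 0.1% formaldehyde, proximity-ligated (BsaI/T4 ligase, 1 h, 37 °C), PCR-amplified and sequenced on an Illumina NextSeq500. Binding signal is each hexamer's read frequency for a factor divided by its frequency for the tag-only sample.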

Experiment [2] has as its target SPI1 (Homo sapiens, UniProt P17947 1-270). As to conditions: protein: recombinant; tags: N-terminal GST; dsDNA, one strand shown. In outline:
as §1

In experiment [3] the target is HSF1 (Homo sapiens, UniProt Q00613 1-529). As to conditions: protein: recombinant; tags: N-terminal GST; chain copies: 3; dsDNA, one strand shown. The gist of the method: as §1
For experiment [4], the target named is T2, ETV2 (Homo sapiens, UniProt O00321 1-342).
T2 sequence: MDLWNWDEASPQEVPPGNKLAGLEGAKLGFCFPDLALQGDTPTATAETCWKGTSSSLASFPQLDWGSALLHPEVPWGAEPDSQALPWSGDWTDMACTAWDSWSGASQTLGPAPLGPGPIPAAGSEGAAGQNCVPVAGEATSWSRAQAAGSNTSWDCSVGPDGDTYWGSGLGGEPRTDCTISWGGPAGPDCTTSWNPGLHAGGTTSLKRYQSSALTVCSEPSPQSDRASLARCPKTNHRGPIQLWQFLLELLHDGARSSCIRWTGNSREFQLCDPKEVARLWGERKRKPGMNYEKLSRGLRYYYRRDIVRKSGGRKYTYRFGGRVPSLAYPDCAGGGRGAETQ
The following applies: protein: recombinant; tags: N-terminal GST; dsDNA, one strand shown. The gist of the method:
as §1

The target of experiment [5] is CRX (Homo sapiens, UniProt O43186 1-299). As to conditions: protein: recombinant; tags: N-terminal GST; dsDNA, one strand shown. In outline:
as §1

Experiment [6] addresses T3, SPDEF (Homo sapiens, UniProt O95238 1-335).
T3 sequence: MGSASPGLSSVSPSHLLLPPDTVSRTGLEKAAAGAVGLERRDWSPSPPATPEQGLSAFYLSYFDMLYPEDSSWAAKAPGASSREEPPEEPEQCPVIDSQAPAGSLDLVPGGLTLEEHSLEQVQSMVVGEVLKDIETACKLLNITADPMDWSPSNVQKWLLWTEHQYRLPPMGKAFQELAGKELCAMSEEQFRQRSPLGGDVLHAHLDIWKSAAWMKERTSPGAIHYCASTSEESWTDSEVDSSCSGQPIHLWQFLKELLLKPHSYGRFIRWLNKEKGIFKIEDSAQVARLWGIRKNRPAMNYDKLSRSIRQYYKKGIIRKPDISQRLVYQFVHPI
As to conditions: protein: recombinant; tags: N-terminal GST; dsDNA, one strand shown. The gist of the method:
as §1

In experiment [7] the target is T4, FEV (Homo sapiens, UniProt Q99581 1-238).
T4 sequence: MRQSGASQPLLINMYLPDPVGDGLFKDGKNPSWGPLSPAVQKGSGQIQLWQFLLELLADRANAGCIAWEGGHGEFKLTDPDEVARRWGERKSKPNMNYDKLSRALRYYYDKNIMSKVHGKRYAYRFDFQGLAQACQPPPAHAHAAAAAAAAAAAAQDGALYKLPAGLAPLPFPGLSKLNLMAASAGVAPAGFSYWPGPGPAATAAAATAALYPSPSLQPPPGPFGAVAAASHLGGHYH
The following applies: protein: recombinant; tags: N-terminal GST; dsDNA, one strand shown. The gist of the method:
as §1

For experiment [8], the target named is T5, ELF3 (Homo sapiens, UniProt P78545 1-371).
T5 sequence: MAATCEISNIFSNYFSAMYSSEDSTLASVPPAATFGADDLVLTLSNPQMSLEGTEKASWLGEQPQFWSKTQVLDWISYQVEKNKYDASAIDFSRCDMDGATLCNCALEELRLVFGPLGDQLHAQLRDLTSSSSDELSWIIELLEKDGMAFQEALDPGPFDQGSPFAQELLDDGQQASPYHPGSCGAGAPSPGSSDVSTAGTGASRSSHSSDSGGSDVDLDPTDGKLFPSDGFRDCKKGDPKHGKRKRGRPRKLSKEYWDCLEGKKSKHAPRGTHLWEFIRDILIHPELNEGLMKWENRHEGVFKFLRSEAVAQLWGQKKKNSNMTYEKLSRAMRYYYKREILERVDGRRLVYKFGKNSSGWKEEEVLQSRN
As to conditions: protein: recombinant; tags: N-terminal GST; dsDNA, one strand shown. In outline: as §1

The target of experiment [9] is T6, ELF5 (Homo sapiens, UniProt Q9UKW6-2 1-255).
T6 sequence: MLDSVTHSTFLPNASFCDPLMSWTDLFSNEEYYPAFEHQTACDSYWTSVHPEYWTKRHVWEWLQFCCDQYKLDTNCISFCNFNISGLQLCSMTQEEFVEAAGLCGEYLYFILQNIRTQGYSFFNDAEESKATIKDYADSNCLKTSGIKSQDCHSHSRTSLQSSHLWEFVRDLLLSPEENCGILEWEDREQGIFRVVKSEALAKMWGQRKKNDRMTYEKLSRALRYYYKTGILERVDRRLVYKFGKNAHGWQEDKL
The following applies: protein: recombinant; tags: N-terminal GST; dsDNA, one strand shown. In outline:
as §1

Experiment [10] deals with T7, ETV3 (Homo sapiens, UniProt P41162-2 1-143).
T7 sequence: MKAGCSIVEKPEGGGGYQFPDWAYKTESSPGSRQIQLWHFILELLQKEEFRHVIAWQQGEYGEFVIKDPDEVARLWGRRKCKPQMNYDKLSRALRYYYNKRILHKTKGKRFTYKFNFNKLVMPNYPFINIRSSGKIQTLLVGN
The following applies: protein: recombinant; tags: N-terminal GST; dsDNA, one strand shown. In outline: as §1

The target in experiment [11] is T8, ELK3 (Homo sapiens, UniProt P41970 1-407).
T8 sequence: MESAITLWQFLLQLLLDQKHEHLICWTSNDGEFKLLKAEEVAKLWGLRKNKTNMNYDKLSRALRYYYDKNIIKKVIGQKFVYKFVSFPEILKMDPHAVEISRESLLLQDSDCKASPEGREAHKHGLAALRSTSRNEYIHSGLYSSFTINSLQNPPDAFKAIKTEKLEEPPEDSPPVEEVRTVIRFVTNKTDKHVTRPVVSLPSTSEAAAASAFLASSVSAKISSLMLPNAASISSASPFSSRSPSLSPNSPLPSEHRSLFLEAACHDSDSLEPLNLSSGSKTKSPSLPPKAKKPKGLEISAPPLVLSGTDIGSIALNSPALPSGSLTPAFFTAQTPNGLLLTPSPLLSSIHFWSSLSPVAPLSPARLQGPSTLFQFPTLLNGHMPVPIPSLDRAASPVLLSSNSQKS
The following applies: protein: recombinant; tags: N-terminal GST; dsDNA, one strand shown. In outline:
as §1

The target in experiment [12] is T9, ETV3L (Homo sapiens, UniProt Q6ZN32 1-361).
T9 sequence: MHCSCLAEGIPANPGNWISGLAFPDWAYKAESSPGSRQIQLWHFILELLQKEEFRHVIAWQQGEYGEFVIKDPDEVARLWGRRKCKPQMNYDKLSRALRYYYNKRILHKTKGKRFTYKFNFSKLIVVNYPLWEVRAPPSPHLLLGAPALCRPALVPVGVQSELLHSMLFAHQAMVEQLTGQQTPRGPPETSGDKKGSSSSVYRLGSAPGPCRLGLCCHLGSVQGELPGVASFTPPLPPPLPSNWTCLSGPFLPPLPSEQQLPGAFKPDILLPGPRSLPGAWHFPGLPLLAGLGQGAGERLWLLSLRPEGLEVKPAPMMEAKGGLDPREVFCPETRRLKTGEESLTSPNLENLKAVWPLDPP
As to conditions: protein: recombinant; tags: N-terminal GST; dsDNA, one strand shown. The gist of the method:
as §1

Sequence of HSF1 (Q00613 whole entry): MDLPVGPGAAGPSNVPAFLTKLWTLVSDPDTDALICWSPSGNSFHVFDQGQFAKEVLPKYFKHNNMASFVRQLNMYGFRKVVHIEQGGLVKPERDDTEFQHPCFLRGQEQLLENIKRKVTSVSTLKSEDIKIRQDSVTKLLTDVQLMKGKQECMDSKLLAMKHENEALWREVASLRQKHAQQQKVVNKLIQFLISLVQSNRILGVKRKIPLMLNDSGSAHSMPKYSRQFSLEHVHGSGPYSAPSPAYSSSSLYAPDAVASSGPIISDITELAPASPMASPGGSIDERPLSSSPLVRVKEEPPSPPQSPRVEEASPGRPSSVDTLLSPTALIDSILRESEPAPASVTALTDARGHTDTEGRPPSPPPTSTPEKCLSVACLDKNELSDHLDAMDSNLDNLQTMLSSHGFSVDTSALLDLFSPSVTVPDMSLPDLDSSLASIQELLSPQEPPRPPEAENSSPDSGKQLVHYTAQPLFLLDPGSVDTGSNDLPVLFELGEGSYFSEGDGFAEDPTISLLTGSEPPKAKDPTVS
Sequence of CRX (O43186 whole entry): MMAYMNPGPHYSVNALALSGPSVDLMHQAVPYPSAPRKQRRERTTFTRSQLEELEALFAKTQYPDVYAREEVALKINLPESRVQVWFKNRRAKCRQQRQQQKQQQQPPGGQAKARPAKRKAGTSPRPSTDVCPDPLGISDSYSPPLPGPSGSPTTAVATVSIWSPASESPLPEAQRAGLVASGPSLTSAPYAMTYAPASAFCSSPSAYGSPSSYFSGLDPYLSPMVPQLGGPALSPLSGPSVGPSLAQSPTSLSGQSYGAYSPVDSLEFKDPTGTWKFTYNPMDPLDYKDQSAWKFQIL

TTCAGA: the binding signal was 1.02 fold enrichment (6-mer frequency, TF over GST control) in experiment [1]; 1.04 fold enrichment (6-mer frequency, TF over GST control) in experiment [2]; 1.09 fold enrichment (6-mer frequency, TF over GST control) in experiment [3]; 1.08 fold enrichment (6-mer frequency, TF over GST control) in [4]; 1.03 fold enrichment (6-mer frequency, TF over GST control) in [5]; 1.01 fold enrichment (6-mer frequency, TF over GST control) in experiment [6].
As to AGACTA, the binding signal in experiment [3] is 1.06 fold enrichment (6-mer frequency, TF over GST control); in experiment [5] it was 1.02 fold enrichment (6-mer frequency, TF over GST control).
TAAGAC: the binding signal in experiment [3] is 1.22 fold enrichment (6-mer frequency, TF over GST control); in experiment [5] it was 1.72 fold enrichment (6-mer frequency, TF over GST control).
Regarding ACCAGA, the binding signal was 1.55 fold enrichment (6-mer frequency, TF over GST control) in experiment [3]; 1.01 fold enrichment (6-mer frequency, TF over GST control) in [4]; 1.06 fold enrichment (6-mer frequency, TF over GST control) in experiment [5].
Regarding CGTCGA, the binding signal in experiment [3] was 1.06 fold enrichment (6-mer frequency, TF over GST control); in [4] it was 1.01 fold enrichment (6-mer frequency, TF over GST control); in experiment [6], 1.02 fold enrichment (6-mer frequency, TF over GST control).
On to GGATAA, for which the binding signal was 1.2 fold enrichment (6-mer frequency, TF over GST control) in experiment [3] and 1.75 fold enrichment (6-mer frequency, TF over GST control) in experiment [5].
CAGATA: the binding signal in experiment [3] is 1.12 fold enrichment (6-mer frequency, TF over GST control); in experiment [5], 1.17 fold enrichment (6-mer frequency, TF over GST control).
For TTAGAC, the binding signal in [3] is 1.1 fold enrichment (6-mer frequency, TF over GST control); in experiment [5], 1.44 fold enrichment (6-mer frequency, TF over GST control).
In the case of CGGATT, the binding signal in experiment [1] was 1 fold enrichment (6-mer frequency, TF over GST control); in experiment [7], 1.44 fold enrichment (6-mer frequency, TF over GST control); in experiment [3], 1.56 fold enrichment (6-mer frequency, TF over GST control); in [8] it was 1.01 fold enrichment (6-mer frequency, TF over GST control); in experiment [5], 2.48 fold enrichment (6-mer frequency, TF over GST control); in [6], 1.42 fold enrichment (6-mer frequency, TF over GST control). Moreover, the binding signal in experiment [9] is 1.01 fold enrichment (6-mer frequency, TF over GST control); in experiment [10], 1.04 fold enrichment (6-mer frequency, TF over GST control).
As for ATCAAG, the binding signal in experiment [11] is 1.04 fold enrichment (6-mer frequency, TF over GST control); in experiment [3], 1.03 fold enrichment (6-mer frequency, TF over GST control); in experiment [4], 1.17 fold enrichment (6-mer frequency, TF over GST control); in experiment [5], 1.19 fold enrichment (6-mer frequency, TF over GST control); in [12], 1.06 fold enrichment (6-mer frequency, TF over GST control); in experiment [6] it was 1.01 fold enrichment (6-mer frequency, TF over GST control).
For GCGATT, the binding signal in experiment [3] is 1.23 fold enrichment (6-mer frequency, TF over GST control); in [8], 1.04 fold enrichment (6-mer frequency, TF over GST control); in experiment [5] it was 1.51 fold enrichment (6-mer frequency, TF over GST control).
Take AGAGAT: the binding signal in experiment [3] is 1.16 fold enrichment (6-mer frequency, TF over GST control); in experiment [5], 1.38 fold enrichment (6-mer frequency, TF over GST control).
